Experiments:
Assay in all cases: protein-binding microarray (PBM); PBM: ~300 nM protein, 6 mM HEPES pH 7.8, 80 mM KCl, 0.5 mM EDTA, 0.5 mM EGTA, 6% glycerol, 35 ng/ul poly-dIdC, 1% milk, 1 h, room temperature; Ap Aiptasia and Nv Nematostella (sea anemones) / Co Capsaspora / Aq Amphimedon (sponge) / Dm Drosophila / Hu human; RHD is the Rel homology domain; high values mean tight binding
Conditions in all cases: dsDNA, one strand shown
GST-Ap-NF-kB RHD = target: T1, GST-Ap-NF-kB RHD (Exaiptasia pallida (Aiptasia), UniProt A0A913YAJ5 2-422)
T1 sequence: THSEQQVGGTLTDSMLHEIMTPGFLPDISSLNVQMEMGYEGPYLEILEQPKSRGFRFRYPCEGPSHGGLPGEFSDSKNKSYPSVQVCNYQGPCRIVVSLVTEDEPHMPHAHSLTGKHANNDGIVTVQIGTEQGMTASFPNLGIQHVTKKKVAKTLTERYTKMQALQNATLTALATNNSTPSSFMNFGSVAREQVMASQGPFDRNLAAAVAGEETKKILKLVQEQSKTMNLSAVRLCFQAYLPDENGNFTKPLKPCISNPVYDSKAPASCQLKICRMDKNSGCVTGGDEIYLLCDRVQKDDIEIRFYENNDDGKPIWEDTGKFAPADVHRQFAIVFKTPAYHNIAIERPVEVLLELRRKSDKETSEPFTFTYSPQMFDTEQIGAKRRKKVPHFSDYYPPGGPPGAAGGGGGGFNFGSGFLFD

[1] = target: T2, GST-Nv-NF-kB (Cys allele) (Nematostella vectensis, UniProt E5G601 2-411)
T2 sequence: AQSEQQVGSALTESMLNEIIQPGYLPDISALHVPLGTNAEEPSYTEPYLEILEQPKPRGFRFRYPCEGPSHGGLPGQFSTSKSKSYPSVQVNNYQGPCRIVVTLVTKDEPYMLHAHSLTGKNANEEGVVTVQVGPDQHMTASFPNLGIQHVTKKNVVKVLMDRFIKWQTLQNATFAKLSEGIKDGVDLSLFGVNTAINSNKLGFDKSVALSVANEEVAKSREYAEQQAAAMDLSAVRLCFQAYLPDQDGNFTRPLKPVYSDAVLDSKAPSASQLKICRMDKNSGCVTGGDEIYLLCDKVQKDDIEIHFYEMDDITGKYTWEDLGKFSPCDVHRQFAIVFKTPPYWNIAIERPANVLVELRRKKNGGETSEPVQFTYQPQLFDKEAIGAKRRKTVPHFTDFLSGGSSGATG

GST-Co-NF-kB = target: T3, GST-Co-NF-kB (Capsaspora owczarzaki, UniProt F1ARL5 200-546)
T3 sequence: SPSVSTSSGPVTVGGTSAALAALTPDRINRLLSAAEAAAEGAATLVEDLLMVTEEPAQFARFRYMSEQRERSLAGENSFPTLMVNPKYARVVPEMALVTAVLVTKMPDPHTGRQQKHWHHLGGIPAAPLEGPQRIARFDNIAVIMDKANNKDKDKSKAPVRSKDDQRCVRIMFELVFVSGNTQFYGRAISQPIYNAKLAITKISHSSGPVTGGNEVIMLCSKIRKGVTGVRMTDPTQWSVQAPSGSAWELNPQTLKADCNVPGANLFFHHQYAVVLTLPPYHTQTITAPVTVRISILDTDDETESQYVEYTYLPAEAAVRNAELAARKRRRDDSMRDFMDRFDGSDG

GST-Dm-Relish = target: T4, GST-Dm-Relish (Drosophila melanogaster, UniProt Q94527 99-473)
T4 sequence: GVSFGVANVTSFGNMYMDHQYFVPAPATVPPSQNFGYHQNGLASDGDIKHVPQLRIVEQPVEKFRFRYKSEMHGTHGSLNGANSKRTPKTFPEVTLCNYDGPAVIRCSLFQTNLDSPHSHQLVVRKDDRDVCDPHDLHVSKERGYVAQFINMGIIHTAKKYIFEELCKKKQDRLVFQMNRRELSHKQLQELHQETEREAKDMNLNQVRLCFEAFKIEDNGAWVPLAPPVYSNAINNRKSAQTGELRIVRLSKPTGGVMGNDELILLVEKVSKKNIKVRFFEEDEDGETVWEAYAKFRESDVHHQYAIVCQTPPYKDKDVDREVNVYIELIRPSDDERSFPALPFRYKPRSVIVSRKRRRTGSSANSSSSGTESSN

GST-Aq-NF-kB = target: T5, GST-Aq-NF-kB (Amphimedon queenslandica, UniProt A9Y5G7 2-389)
T5 sequence: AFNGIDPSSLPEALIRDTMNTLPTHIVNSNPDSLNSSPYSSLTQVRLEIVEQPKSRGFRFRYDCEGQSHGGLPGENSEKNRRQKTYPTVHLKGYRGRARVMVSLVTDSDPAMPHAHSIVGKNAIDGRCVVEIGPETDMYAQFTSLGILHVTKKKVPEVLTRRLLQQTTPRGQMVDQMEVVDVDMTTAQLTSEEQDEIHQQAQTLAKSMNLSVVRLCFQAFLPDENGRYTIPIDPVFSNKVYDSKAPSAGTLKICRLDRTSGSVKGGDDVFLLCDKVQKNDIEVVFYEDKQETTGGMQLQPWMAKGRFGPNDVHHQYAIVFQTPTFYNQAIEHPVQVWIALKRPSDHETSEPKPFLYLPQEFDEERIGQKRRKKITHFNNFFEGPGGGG

GST-Hu-p50 = GST-Hu-p50 (Homo sapiens, UniProt P19838 7-356)
GST-Hu-p50, sequence (P19838 7-356): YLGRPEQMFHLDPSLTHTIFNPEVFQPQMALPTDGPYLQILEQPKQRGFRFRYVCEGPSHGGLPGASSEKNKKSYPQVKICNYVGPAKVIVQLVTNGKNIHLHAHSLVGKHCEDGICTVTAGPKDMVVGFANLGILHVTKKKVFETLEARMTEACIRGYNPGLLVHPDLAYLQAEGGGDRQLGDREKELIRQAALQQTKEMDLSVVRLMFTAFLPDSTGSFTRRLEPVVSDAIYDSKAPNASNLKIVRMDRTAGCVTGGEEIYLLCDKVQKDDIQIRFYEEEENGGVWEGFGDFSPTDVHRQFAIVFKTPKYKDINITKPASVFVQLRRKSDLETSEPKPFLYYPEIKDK

| Sequence | binding signal (GST-Ap-NF-kB RHD) | binding signal [1] | binding signal (GST-Co-NF-kB) | binding signal (GST-Dm-Relish) | binding signal (GST-Aq-NF-kB) | binding signal (GST-Hu-p50) |
| --- | --- | --- | --- | --- | --- | --- |
| CCGATTAACATCAGGGGACGTTATGATGTTAATCGGGTCTTGATTCGCTTGACGCTGCTG | 4.77 z-score | 5 z-score | 3.19 z-score | 2.7 z-score | 4.72 z-score | 4.56 z-score |
| CCGATTAACATCAAAAGCCCCCCTGATGTTAATCGGGTCTTGATTCGCTTGACGCTGCTG | 5.96 z-score | 6 z-score | 4.6 z-score | 8.42 z-score | 6.73 z-score | 5.72 z-score |
| CCGATTAACATCACGCATCCCCCTGATGTTAATCGGGTCTTGATTCGCTTGACGCTGCTG | 6.1 z-score | 4.9 z-score | 4.65 z-score | 3.44 z-score | 4.33 z-score | 5.14 z-score |
| CCGATTAACATCAAACGTTCCCCTGATGTTAATCGGGTCTTGATTCGCTTGACGCTGCTG | 5.26 z-score | 5.7 z-score | 6.66 z-score | 3.29 z-score | 4.66 z-score | 4.03 z-score |
| CCGATTAACATCACAGAGTCCCCTGATGTTAATCGGGTCTTGATTCGCTTGACGCTGCTG | 6.36 z-score | 4.8 z-score | 2.26 z-score | 5.12 z-score | 4.31 z-score | 5.59 z-score |
| CCGATTAACATCAGGCCTTCCCCTGATGTTAATCGGGTCTTGATTCGCTTGACGCTGCTG | 6.39 z-score | 6.79 z-score | 2.84 z-score | 9.6 z-score | 7.14 z-score | 4.63 z-score |
| CCGATTAACATCAAGGGGGGAACTGATGTTAATCGGGTCTTGATTCGCTTGACGCTGCTG | 6.46 z-score | 5.69 z-score | 7.52 z-score | 3.7 z-score | 5.19 z-score | 5.52 z-score |
| CCGATTAACATCACATATCCCCCTGATGTTAATCGGGTCTTGATTCGCTTGACGCTGCTG | 6.5 z-score | 5.23 z-score | 5.73 z-score | 3.26 z-score | 4.79 z-score | 5.03 z-score |
| CCGATTAACATCAGGGGCTTACCTGATGTTAATCGGGTCTTGATTCGCTTGACGCTGCTG | 4.59 z-score | 6.21 z-score | 1.88 z-score | 5.58 z-score | 7.25 z-score | 4.8 z-score |
| CCGATTAACATCAAAAAATCCCTTGATGTTAATCGGGTCTTGATTCGCTTGACGCTGCTG | 6.16 z-score | 7.58 z-score | 1.77 z-score | 8.1 z-score | 7.46 z-score | 5.47 z-score |
| CCGATTAACATCAGGGGGAACACTGATGTTAATCGGGTCTTGATTCGCTTGACGCTGCTG | 6.57 z-score | 5.66 z-score | 8.64 z-score | 6.58 z-score | 5.54 z-score | 5.28 z-score |
| CCGATTAACATCAGGCATCCCCCTGATGTTAATCGGGTCTTGATTCGCTTGACGCTGCTG | 6.28 z-score | 5.13 z-score | 3.74 z-score | 6.22 z-score | 6.35 z-score | 5.3 z-score |
| CCGATTAACATCAAATACCCCCCTGATGTTAATCGGGTCTTGATTCGCTTGACGCTGCTG | 7.87 z-score | 5.54 z-score | 6.37 z-score | 6.76 z-score | 6.24 z-score | 5.42 z-score |
| CCGATTAACATCAAGGAATTCCCTGATGTTAATCGGGTCTTGATTCGCTTGACGCTGCTG | 6.83 z-score | 7.7 z-score | 4.22 z-score | 8.03 z-score | 8.14 z-score | 5.07 z-score |
| CCGATTAACATCAGGAGATCCCCTGATGTTAATCGGGTCTTGATTCGCTTGACGCTGCTG | 7.87 z-score | 8.09 z-score | 2.55 z-score | 8.66 z-score | 8.6 z-score | 5.88 z-score |
| CCGATTAACATCAAAATCACCCCTGATGTTAATCGGGTCTTGATTCGCTTGACGCTGCTG | 4.66 z-score | 2.97 z-score | 5.02 z-score | 5.22 z-score | 3.41 z-score | 4.39 z-score |
| CCGATTAACATCAGGATGTCCCCTGATGTTAATCGGGTCTTGATTCGCTTGACGCTGCTG | 6.09 z-score | 4.93 z-score | 2.61 z-score | 5.89 z-score | 5.87 z-score | 4.51 z-score |
| CCGATTAACATCAAAAAACCCCGTGATGTTAATCGGGTCTTGATTCGCTTGACGCTGCTG | 7.4 z-score | 7.45 z-score | 3.92 z-score | 8.97 z-score | 7.03 z-score | 6.45 z-score |

Source: paper PMC5700166
